The values that follow come from PubChem BioAssay (NCI).

The panel holds about 83,000 compounds, 20% with a hit somewhere; the sample as a whole holds those more often.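 96-well plates, one dose, 48 hours. Percent growth reported; active if below 10.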 Active and inactive are the calls of the source.

For this test, the system named is HL-60(TB) leukemia. As to the kind of experiment: NCI-60 one-dose screen, 48 h (100 = growth as untreated, 0 = no growth, -100 = all killed). Particulars: 10 µM unless noted.
Turning to `CC(C)C(NC(=O)C1(NC(=O)OCc2ccccc2)CCCC1)C(=O)O` (stereo not given), the growth was 90.8% (inactive).

Regarding `CCc1ccc(-c2ccc(Nc3ccccc3)nn2)cc1S(N)(=O)=O`, the growth was 47.4% (inactive). The figure for `Cc1nnc(/N=C2\NC(=O)/C(=C/c3ccsc3)S2)s1` is 102% (inactive).

As for `CCN1CCN(c2nc(C)cc(N(CCCNc3ccnc4cc(Cl)ccc34)Cc3ccc4c(c3)OCO4)n2)CC1`, the growth was -60.4% (active). The figure for `C[C@]12CC[C@@H]3c4ccc(O)cc4CC[C@H]3[C@@H]1CC[C@@H]2NS(=O)(=O)c1cccc(Br)c1` is 35.2% (inactive); for `CNC(=O)c1cc(Oc2ccc(NC(=O)Nc3cc(C(C)(C)C)nn3-c3ccc4ncccc4c3)c(F)c2)ccn1` it is -43.2% (active); for `COc1cnc2c(c1)C(=O)c1c-2n(CCCN2CCNCC2)c(=O)c2cc([N+](=O)[O-])ccc12` it is -49% (active).

As to `C=CCc1cc(Nc2c3ccc(Cl)cc3nc3ccc(OC)cc23)cc(CN(CC)CC)c1O`, the growth is -17% (active). `O=c1[nH]c(=O)n(C2CC(O)C(CO)O2)cc1CO` (stereo not given): the growth was 107% (inactive). For `CC(=O)c1ccc(Nc2nc(Cl)nc(Oc3c(Cl)cccc3Cl)n2)cc1` the value was 97.8% (inactive). For `COc1ccc2c(c1)CC/C(=C\c1cncc(Br)c1)C2=O` the value was 100% (inactive). For `CCN1C(=O)N(CC)C2C1NN=c1s/c(=C\c3ccco3)c(=O)n12` (stereo not given) the value was -20.3% (active); for `CCN1C(=O)N(CC)C2Nn3c(s/c(=C\c4ccc([N+](=O)[O-])cc4)c3=O)=NC21` (stereo not given), 87% (inactive); for `CCOC(=O)Cn1c(=O)c2c(c3ccccc3n2C)n2nnc(-c3ccccc3)c12`, 109% (inactive). For the molecule `COc1cc(Cc2cc(OC)c(O)c(OC)c2)cc(OC)c1O`, the growth is 44% (inactive). The figure for `COC(=O)c1nc(-c2ccccc2)oc1S(=O)(=O)N1CCCC(C)C1` (stereo not given) is 15% (inactive); for `CCOc1ccccc1Cn1ccnc1CCc1c(Cl)c(O)cc(O)c1C(=O)OC` it is 106% (inactive).

Consider `CC(C)N1CCN(c2ccncc2S(=O)(=O)N2CCN(C)CC2)CC1`, for which the growth is 95.7% (inactive). In the case of `O=C(CC(=O)Nc1cccc(C(=O)O)c1)Nc1cccc(C(=O)O)c1`, the growth is 113% (inactive). The figure for `CCCCCCCCCCCCCCCC[N+]1(CC)CCCC1` is -69.9% (active). As to `C[C@]12CC[C@@H]3c4ccc(O)c(N)c4CC[C@H]3[C@@H]1CC[C@@H]2O`, the growth was 85.3% (inactive). For `CCn1c(C)nc2cc(C(N)=O)ccc21` the value was 79.7% (inactive); for `COc1cc(OC)c2sc(-c3ccc(-n4cncc4-c4ccc(N)cc4)cc3)nc2c1`, 52.6% (inactive). As for `COc1cc(C2NC(c3ccc(Cl)cc3)C(C)/C(=N/NC(N)=S)C2C)cc(OC)c1OC` (stereo not given), the growth was 79.9% (inactive). Turning to `N#CC(C#N)N=Nc1ccc(Cl)cc1Cl`, the growth is 53% (inactive). The figure for `CC(C)CSc1oc(-c2ccccc2)nc1S(=O)(=O)c1ccccc1` is 82% (inactive).

For `Cc1ccc(C2=NNC(c3sc(Cl)nc3Cl)C2)cc1` (stereo not given), the growth was 92.7% (inactive).

As for `O=C(Nc1ccc(-n2cc(-c3ccncc3)c(-c3ccc(Cl)c(O)c3)n2)cc1)N1CCOCC1`, the growth is 108% (inactive). For `c1ccc(Sc2ncccn2)nc1`, the growth was 100% (inactive). For `CCOC(=O)/C=C1\S/C(=N\Nc2cc(=O)[nH]c3ccccc23)N(c2ccccc2)C1=O` the value was 99.1% (inactive).
